# Source: PubChem BioAssay AID686979 (National Center for Advancing Translational Sciences (NCATS), 2013)
# Hit rate of the full screen: of about 420,000 compounds, about 50,000 (12%) were called active. A call without a number means that no potency is given here. Not shown: some 26% with an inconclusive outcome. The call rests on the fitted dose curve; in most records, active means well fitted inhibition curve with a large enough effect; inconclusive means small, poorly fitted or top-dose-only effect; inactive means flat fitted curve, though single readings scatter. The full list was thinned out, with actives kept by preference.
# Experiment: qHTS for Inhibitors of human tyrosyl-DNA phosphodiesterase 1 (TDP1): qHTS in cells in presence of CPT; further: nearly all actives have a fitted effect of over 55% in size
# Conditions: chicken DT40 Tdp1-/-;hTDP1 cells + 20 nM CPT, ATP luminescence, 48 h; series mostly up to 46.2 µM
# How it was run: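 Chicken DT40 Tdp1-/- cells stably complemented with human TDP1 were seeded at 400 cells/well in medium containing 20 nM camptothecin, exposed to pin-transferred compounds, and grown at 37 °C for at least 48 hr. Viability was read as ATP luminescence.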
# Potency means the concentration at half of the fitted maximal effect.
row,SMILES,Potency
1,Cc1cn([C@H]2C[C@H](O)[C@@H](/C=C/C(=O)NCCCc3ccccc3)O2)c(=O)[nH]c1=O,inactive
2,COc1ccc(-n2c(Cc3cccn3C)nnc2SCC(=O)Nc2cc(C)cc(C)c2)cc1,inactive
3,CC(=O)Nc1cc(C(=O)O)ccc1S(=O)(=O)c1ccc(Cl)cc1,inactive
4,Cc1ccc2nc(Nc3ncc4c(n3)CC(C)(C)CC4=O)nc(C)c2c1,inactive
5,CC(=O)Oc1ccc(N(C(C)=O)S(=O)(=O)c2ccc3ccccc3c2)cc1Br,inactive
6,CCCCc1nc2c(=O)[nH]c3ccccc3c2o1,inactive
7,CCC(=O)Nc1ccc(C(=O)CSc2nnc(CNc3ccc(Cl)cc3)o2)cc1OC,20.6 µM (active)
8,CS(=O)(=O)Nc1ccc(C2=NN(S(C)(=O)=O)C(c3cccs3)C2)cc1 (stereo not given),inactive
9,COc1ccc(CNS(=O)(=O)c2cc3c4c(c2)CCN4C(=O)CC3)cc1,inactive
10,O=C(O)c1cccc(NC(=S)N/N=C/c2c[nH]c3ccccc23)c1,inactive
11,O=C(CCS(=O)(=O)c1ccccc1)N(Cc1cccnc1)c1nc2c(F)cccc2s1,3.66 µM (active)
12,CC(C)C[C@@H](CO)N1CCN(Cc2ccc(O)cc2)CCC1=O,inactive
13,COCC(C)n1c(SCc2ccc(C(=O)OC)o2)nc2ccccc2c1=O (stereo not given),7.31 µM (active)
14,O=S1(=O)CC(N2CCSCC2)CN1Cc1cn(Cc2cccc(Cl)c2)nn1 (stereo not given),inactive
15,Clc1ccc(Nc2ccc3ccccc3n2)cc1,inactive
16,CO/N=C(\C(=O)N[C@@H]1C(=O)N2C(C(=O)O)=C(COC(C)=O)CS[C@H]12)c1csc(N)n1 (stereo in doubt),inactive
17,Cc1ccc(S(=O)(=O)N(CC(O)CN2C(=O)NC(C)(C)C2=O)c2cccc([N+](=O)[O-])c2)cc1 (stereo not given),inactive
18,Cc1ccc(NC(=O)c2csc3c2CCCC3)cc1,inactive
19,CC1(C(=O)NS(=O)(=O)c2cccc(OC(F)F)c2)CCN1C(=O)COc1ccc(Cl)cc1 (stereo not given),inactive
20,Cc1cc2nc(-c3ccco3)c(Cc3cccc(F)c3)n2c(C)c1Br,16.4 µM (active)
21,COc1ccc(CNC2CCCCC2)cc1,inactive
22,COc1cccc(NC(=O)N(Cc2cn(C)c3ccccc23)C2CCCCCC2)c1,5.8 µM (active)
23,O=C(Cn1nnc(N2CCCCC2)n1)c1ccc(Cl)c(Cl)c1,inactive
24,Cc1ccc(S(=O)(=O)N(Cc2cccc([N+](=O)[O-])c2)C(=O)N2CCN(C)CC2)cc1,inactive
25,Cc1ccc(C(=O)N/C(=C\c2ccco2)C(=O)NC2CCS(=O)(=O)C2)cc1 (stereo not given),inactive
26,CCOc1ccc2nc(Nc3nc4ccc(NC(C)=O)cc4s3)sc2c1,18.4 µM (active)
27,CC(C)OCCCn1c(SCC(=O)c2ccccc2)nc2c(sc3ccccc32)c1=O,inactive

row,SMILES,Potency
1,N=c1n(Cc2ccc(Cl)cc2)c2ccccc2n1CC(O)c1ccco1 (stereo not given),7.31 µM (active)
2,COc1ccc(NC(=O)c2oc3ccc(S(=O)(=O)N4CCOCC4)cc3c2C)cc1,11.6 µM (active)
3,COc1ccc(S(=O)(=O)N(C)C[C@H]2OCc3cnnn3CCCC(=O)N([C@H](C)CO)C[C@H]2C)cc1,inactive
4,N#C/C=C/N1CCN(Cc2ccc3c(c2)OCO3)CC1,inactive
5,CC(=O)Nc1cccc(Nc2ccc(C#N)cc2)c1,inactive
6,O=C(NCc1ccncc1)C1CCN(C(=O)c2cccc(Cl)c2)CC1,inactive
7,CCCCc1nnc(NC(=O)CS(=O)(=O)Cc2ccccc2)s1,inactive
8,O=C(O)C1C2C=CC(O2)C1C(=O)Nc1ccccn1 (stereo not given),inactive
9,CC(=O)C(C)n1cnc2scc(-c3ccc(C)cc3)c2c1=O (stereo not given),inactive
10,Cc1[nH]c2ccccc2c1C(=O)C(=O)NCc1nnnn1-c1cccc(F)c1,inactive
11,CC(=O)N1c2ccc(S(=O)(=O)N3CCC(C(=O)NCc4ccc(F)cc4)CC3)cc2CC1C (stereo not given),inactive
12,Cc1ccccc1C#CC1=CC(=O)CC(C)(C)C1,20.6 µM (active)
13,CC1Cc2cc(S(=O)(=O)CCC(=O)Nc3ccc(F)c(Cl)c3)ccc2N1C(=O)C1CC1 (stereo not given),10.3 µM (active)
14,COc1ccc(S(=O)(=O)N2CCOCC2)cc1NC(=O)COc1ccccc1,inactive
15,Cc1cc(C)cc(C(=O)NCCN2CCOCC2)c1,inactive
16,CCn1c(NCCc2ccc(OC)c(OC)c2)nc2c1c(=O)n(C)c(=O)n2C,9.2 µM (active)
17,O=C(c1ccc(Br)o1)N1CCN(CCOc2ccccc2)CC1,inactive
18,CCCC(=O)N1CCC(CCC(=O)NC2CC2)CC1,inactive
19,CC(=O)Nc1ccc(S(=O)(=O)N(C)c2ccc(OCC(=O)OCC(=O)N3CCCCC3)cc2)cc1,inactive
20,CC(=O)Nc1ccc2c3c(ccc([N+](=O)[O-])c13)CC2,inactive
21,Cc1[nH]n(-c2ccc([N+](=O)[O-])cc2)c(=O)c1C=NCCN1CCN(C(=O)c2ccccc2F)CC1,9.2 µM (active)
22,COc1ccc(C(=O)Nc2ccccc2C(=O)NCc2ccco2)cc1,inactive
23,CCc1nn(CCCN2CCN(c3cccc(Cl)c3)CC2)c(=O)n1CCOc1ccccc1,11.6 µM (active)
24,COc1ccc(N(CC(=O)N2CCCCCC2)S(=O)(=O)c2ccccc2)cc1,inactive
25,O=C(Nc1cccc2ncccc12)c1ccc(-c2ccc(Cl)cc2Cl)o1,20.6 µM (active)
26,COc1ccc(N2CCN(C(=O)c3cccs3)CC2)cc1,inactive
27,O=C1NC[C@@H](CCCCN2CCN(CCc3ccc(O)cc3)C(=O)C2=O)N(CC2CCCCC2)C1=O,inactive

row,SMILES,Potency
1,Cc1ccc(CNC(=O)CSC2=Nc3ccccc3C3=NC(C)C(=O)N23)cc1 (stereo not given),inactive
2,CCCCN(C(=O)c1ccc2ccccc2c1)c1c(N)n(CCCC)c(=O)[nH]c1=O,inactive
3,Cc1n[nH]c(=O)c2c(NC(=O)CSc3cc(Cl)ccc3Cl)oc(C)c12,inactive
4,c1ccc(-n2nnnc2NC2CCCCCC2)cc1,inactive
5,Cn1sc(=O)c2cc(S(=O)(=O)NC3CC3)ccc21,2.91 µM (active)
6,COc1ccccc1N1CCN(S(=O)(=O)c2ccc3c(c2)NC(=O)CS3)CC1,inactive
7,COc1ccccc1CNC(=O)CS(=O)(=O)c1cccc2nsnc12,inactive
8,C/C(=N/N1CCN(Cc2cccc3ccccc23)CC1)c1cccnc1,inactive
9,O=C(CSCc1c(F)cccc1Cl)NCC1CCCO1 (stereo not given),inactive
10,O=C(Cc1ccc(NC(=O)C2CCCN(C(=O)C3CCCCC3)C2)cc1)Nc1cccc(C(=O)N2CCCCC2)c1 (stereo not given),inactive
11,CCc1c(C)nc2c(-c3ccccc3)c(C)nn2c1Nc1ccc(NC(C)=O)cc1,inactive
12,COc1cc(OC)c2c(c1Cl)OC1(C2=O)C(O)=CC(=O)CC1C (stereo not given),inactive
13,N#C/C(=C\c1ccccc1)c1n[nH]c(Cn2cncn2)n1,inactive
14,CC(C)C[C@H](NC(=O)C1CC(=O)N(c2ccc3c(c2)OCCO3)C1)C(=O)NC1CCCC1 (stereo not given in full),inactive
15,CCC(=O)Nc1nc(OC)cc(OC)n1,inactive
16,Cc1cccc(NC(=O)c2nc(S(=O)(=O)Cc3ccccc3)ncc2Cl)c1,0.92 µM (active)
17,CSc1sc(C)cc1C1C(C#N)=C(N)N(c2cccnc2)C2=C1C(=O)CCC2 (stereo not given),11.6 µM (active)
18,COc1ccc(NC(=O)c2cnc(NS(=O)(=O)c3ccccc3)nc2)cc1,inactive
19,CCOc1ccc(N(Cc2ccccc2)C(=O)c2nc(S(C)(=O)=O)ncc2Cl)cc1,0.58 µM (active)
20,Cc1cc(NC(=O)CSc2nc(C(C)C)nc3sc4c(c23)CCC(C)C4)no1 (stereo not given),18.4 µM (active)
21,CC(=O)Cn1cnc2c(cnn2-c2ccccc2)c1=O,inactive
22,CC(C)=C1SC(N2CCN(c3ccc(C)c(Cl)c3)CC2)=NC1=O,inactive
23,Cn1c(=O)c2c(nc(Oc3ccc(C#N)cc3)n2Cc2ccc(Cl)cc2Cl)n(C)c1=O,inactive
24,CCCNC(=O)C1(C)CCN1C(=O)C1(c2ccccc2)CC1 (stereo not given),inactive
25,CCCNC(=O)C[C@@H]1CC[C@@H]2[C@H](COC[C@H](O)CN2C(=O)c2cc(Cl)cc(Cl)c2)O1,inactive
26,CC(=O)c1nn(-c2ccc(C)cc2)cc1C(=O)c1cccc(Br)c1,inactive
27,O=C(NCc1csc(-c2cccs2)n1)C1CC1,inactive

row,SMILES,Potency
1,O=c1[nH]c(CN2CCOCC2)nc2cc(Cl)ccc12,inactive
2,CC[C@]12c3[nH]c4ccc(Cl)cc4c3CCN1C(=O)[C@@H](CC(=O)NCCCOC)C[C@@H]2C(=O)N1CCN(C(=O)C2CC2)CC1,inactive
3,O=C(N/N=C/c1coc2ccccc2c1=O)c1cc2ccccc2o1,inactive
4,CC(C)=CCC/C(C)=C/CC/C(C)=C/CC/C(C)=C/CO,inactive
5,COc1cc(C(=S)NC2CCCCC2)ccc1O,inactive
6,COc1ccc(C2=CC(c3cccc(OC)c3)n3nnnc3N2)cc1 (stereo not given),inactive
7,CCCc1nc2ccccc2n1C(C)C(=O)NC(C)(C)C (stereo not given),inactive
8,CCOC(=O)c1c(C)oc2ccc(N(C(=O)c3ccncc3)S(=O)(=O)c3ccc(CC)cc3)cc12,5.8 µM (active)
9,Cc1ccccc1NC(=O)CCOc1ccccc1,inactive
10,Cc1ccc(Cc2nnc(SCC(=O)Nc3ccc(C)cc3C)[nH]c2=O)cc1,inactive
11,COC(=O)/C=C(\Oc1ccccc1)C1(O)CCCCC1,inactive
12,CCn1c(-c2cccnc2Cl)nc2cc(C)c(C)cc21,inactive
13,O=C(NC(=S)Nc1ccc(Cl)c(C(=O)O)c1)c1cncc(Br)c1,inactive
14,COc1ccc(C(=O)NC(=S)N2CCCCC2c2cccnc2)cc1OC (stereo not given),inactive
15,COC(=O)c1cccc(N(C(=O)CNC(=O)c2cccs2)C(C(=O)NCC2CCCO2)c2ccc(OC)c(OC)c2)c1 (stereo not given),inactive
16,CSCC(=O)N1CCCC(C(=O)c2cc(F)ccc2F)C1 (stereo not given),inactive
17,Cc1cc(-c2ccc(C)c(S(=O)(=O)Nc3ccc(S(N)(=O)=O)cc3)c2)on1,inactive
18,Cn1c(=O)c2c(nc(N3CCOCC3)n2CCNC2=NCCC2)n(C)c1=O,inactive
19,CC(C)(C)c1ccc(/C=C2\SC(=O)N=C2N)cc1,inactive
20,CCCCOC(=O)CNc1nnc(SCC(=O)OCC)[nH]c1=O,10.3 µM (active)
21,COC(=O)Cc1ccc(Oc2ncc(C(F)(F)F)cc2Cl)cc1,inactive
22,COc1ccc(S(=O)(=O)N2CCOCC2)cc1NC(=O)CSc1ncnc2ccccc12,inactive
23,Cc1cccc(NC(=O)CSc2nc3c(c(=O)[nH]2)CCCC3)c1C,inactive
24,COc1cccc(-n2c(=O)c3c(C)c(C(=O)N(C)C)sc3n(CC(=O)NCCc3ccc(OC)c(OC)c3)c2=O)c1,inactive
